Measured values as given in the supplement of paper PMC10849652.
Targets with a hit are over-represented here; the source holds about 8,800 in all. About 0.5% of all pairs of compound and target were hits.

Tests used:
Experiment in all cases: log2 fold change, soluble protein after heating vs DMSO (PISA); higher = thermal stabilisation; K562 lysate, 10 uM; active = over 0.2 and 3.5 SD of the protein, either way, in both replicates (recomputed)
[1] = compound: CN1CC[C@H](c2c(O)cc(O)c3c(=O)cc(-c4ccccc4Cl)oc23)[C@H](O)C1 [alvocidib]
Summary of the method: (§1)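 A 30 min treatment with 10 μM compound was applied to crude K562 extract at 1 mg/mL protein in PBS pH 7.4 with 1 mM MgCl2. Heating for 3 min spanned 48°C-58°C, after which aliquots were pooled, adjusted to 0.5% NP-40 at 4°C and spun at 21,000xg for 90 min. TMTpro 16plex LC-MS/MS of the supernatant, with channel sums equalised, gave values recorded as log-two fold change in thermal stability against solvent controls, from duplicates.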

[2] = compound: CN1CCc2c(c3ccccc3n2Cc2ccc(C(=O)NO)cc2)C1 [Tubastatin A]
Summary of the method: as §1

[3] = compound: CNC(=O)C1=CC=CC=C1NC2=NC(=NC=C2Cl)NC3=C(C=C(C=C3)N4CCOCC4)OC
Summary of the method: as §1

[4] = compound: CNC(=O)c1ccc(Nc2ncc(C(F)(F)F)c(NCc3nccnc3N(C)S(C)(=O)=O)n2)cc1 [defactinib]
Summary of the method: as §1

[5] = compound: CNc1nc(-c2ccc3c(N)n[nH]c3c2)cc(N2C[C@@H](C(=O)NC3CCCCC3)CC[C@H]2C)n1
Summary of the method: as §1

[6] = compound: COC(=O)N[C@@H](C)CNc1nccc(-c2cn(C(C)C)nc2-c2cc(Cl)cc(NS(C)(=O)=O)c2F)n1 [encorafenib]
Summary of the method: as §1

[7] = compound: COC(=O)[C@H](CCSC)NC(=O)C1=C(C=C(C=C1)NC[C@H](CS)N)C2=CC=CC=C2
Summary of the method: as §1

[8] = compound: COc1cc(Nc2ncc3c(n2)-c2ccc(Cl)cc2C(c2c(F)cccc2OC)=NC3)ccc1C(=O)O [alisertib]
Summary of the method: as §1

[9] = compound: COc1cc2nc(-c3cc(F)ccc3O)nc(N[C@@H]3CNC[C@H]3C(C)(C)O)c2cc1OC
Summary of the method: as §1

[10] = compound: COc1cc2ncnc(Nc3ccc(F)c(Cl)c3)c2cc1OCCCN1CCOCC1 [gefitinib]
Summary of the method: as §1

[11] = compound: CS(=O)(=O)CCNCc1ccc(-c2ccc3ncnc(Nc4ccc(OCc5cccc(F)c5)c(Cl)c4)c3c2)o1 [lapatinib]
Summary of the method: as §1

[12] = compound: CS(=O)(=O)N1CCN(Cc2cc3nc(-c4cccc5[nH]ncc45)nc(N4CCOCC4)c3s2)CC1 [pictilisib]
Summary of the method: as §1

[13] = compound: C[C@@H](Oc1cc(-c2cnn(C3CCNCC3)c2)cnc1N)c1c(Cl)ccc(F)c1Cl [crizotinib]
Summary of the method: as §1

[14] = compound: C[C@H](C1=CC=C(C=C1)C(=O)NC2=C3C=CNC3=NC=C2)N
Summary of the method: as §1

[15] = compound: C[C@H](Nc1ncnc2nc[nH]c12)c1cc2cccc(Cl)c2c(=O)n1-c1ccccc1 [duvelisib]
Summary of the method: as §1

[16] = compound: Cc1cc(Nc2cc(CN3CCOCC3)c3nc(C)c(Cc4ccc(Cl)cc4F)n3n2)n[nH]1 [gandotinib]
Summary of the method: as §1

[17] = compound: Cc1cc(Nc2cc(N3CCN(C)CC3)nc(Sc3ccc(NC(=O)C4CC4)cc3)n2)n[nH]1 [tozasertib]
Summary of the method: as §1

[18] = compound: Cc1ccc(-n2nc(C(C)(C)C)cc2NC(=O)Nc2ccc(OCCN3CCOCC3)c3ccccc23)cc1 [doramapimod]
Summary of the method: as §1

[19] = compound: Cc1ccc(NC(=O)c2ccc(CN3CC[C@H](N(C)C)C3)c(C(F)(F)F)c2)cc1Nc1nccc(-c2cncnc2)n1 [bafetinib]
Summary of the method: as §1

[20] = compound: Cc1cccc(CC(=O)N2CCc3c2ccc(-c2cn(C)c4ncnc(N)c24)c3F)n1
Summary of the method: as §1

Measured: log2 fold change

INTS7 (UniProt Q9NVH2)
UniProt Q9NVH2, sequence (Q9NVH2 whole entry, looked up): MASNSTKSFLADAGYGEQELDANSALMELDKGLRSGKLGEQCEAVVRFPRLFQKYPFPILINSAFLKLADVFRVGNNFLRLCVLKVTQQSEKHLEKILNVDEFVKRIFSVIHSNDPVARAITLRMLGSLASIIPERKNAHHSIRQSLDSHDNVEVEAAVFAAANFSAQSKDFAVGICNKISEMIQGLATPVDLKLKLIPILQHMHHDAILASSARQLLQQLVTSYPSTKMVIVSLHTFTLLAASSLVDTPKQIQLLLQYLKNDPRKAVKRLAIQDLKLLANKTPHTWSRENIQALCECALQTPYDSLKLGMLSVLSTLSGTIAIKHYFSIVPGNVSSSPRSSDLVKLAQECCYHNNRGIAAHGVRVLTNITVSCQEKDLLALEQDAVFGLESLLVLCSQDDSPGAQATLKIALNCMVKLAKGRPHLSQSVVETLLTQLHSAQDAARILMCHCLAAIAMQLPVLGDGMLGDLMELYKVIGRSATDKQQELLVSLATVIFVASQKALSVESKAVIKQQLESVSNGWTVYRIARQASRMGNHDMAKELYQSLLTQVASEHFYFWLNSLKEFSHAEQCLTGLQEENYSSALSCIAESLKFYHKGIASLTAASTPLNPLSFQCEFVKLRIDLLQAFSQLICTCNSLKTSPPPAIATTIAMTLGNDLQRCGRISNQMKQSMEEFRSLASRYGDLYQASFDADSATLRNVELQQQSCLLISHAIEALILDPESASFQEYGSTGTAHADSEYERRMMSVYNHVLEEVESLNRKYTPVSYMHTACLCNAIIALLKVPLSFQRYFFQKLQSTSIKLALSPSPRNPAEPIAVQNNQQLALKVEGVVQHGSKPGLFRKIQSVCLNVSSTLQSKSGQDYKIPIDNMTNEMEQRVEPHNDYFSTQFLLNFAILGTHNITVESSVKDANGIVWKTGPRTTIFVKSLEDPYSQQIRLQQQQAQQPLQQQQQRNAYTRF
inactive: [1] -0.012 | [2] 0.008 | [3] -0.025 | [4] -0.125 | [5] -0.017 | [6] 0.067 | [7] 0.017 | [8] -0.022 | [9] -0.018 | [10] 0.028 | [11] 0.01 | [12] -0.032 | [13] -0.07 | [14] -0.096 | [15] 0.01 | [16] -0.077 | [17] -0.01 | [18] 0.4 | [19] 0.141 | [20] 0.012

GUSB (UniProt P08236)
inactive: [1] -0.278 | [2] 0.022 | [3] 0.017 | [4] 0.015 | [5] -0.027 | [6] 0.089 | [7] -0.019 | [8] 0.089 | [9] 0.071 | [10] -0.049 | [11] -0.097 | [12] -0.012 | [13] -0.044 | [15] 0.017 | [16] 0.228 | [17] 0.02 | [18] 0.037 | [19] -0.057 | [20] 0.27
active: [14] -0.547

HDAC3 (UniProt O15379)
inactive: [1] 0.005 | [2] -0.039 | [3] 0.013 | [4] -0.023 | [5] 0.069 | [6] 0.008 | [7] -0.057 | [8] 0.02 | [9] -0.015 | [10] 0.014 | [11] 0.02 | [12] 0.008 | [13] 0.015 | [14] 0.076 | [15] -0.067 | [16] -0.015 | [17] 0.054 | [18] -0.024 | [19] -0.005 | [20] -0.045

HMGCL (UniProt P35914)
inactive: [1] 0.013 | [2] -0.012 | [3] -0.015 | [4] 0.059 | [5] 0.055 | [6] 0.032 | [7] -0.102 | [8] -0.031 | [9] -0.016 | [10] -0.021 | [11] -0.005 | [12] -0.029 | [13] 0.012 | [14] 0.033 | [15] 0.002 | [16] -0.029 | [17] 0.026 | [18] 0.008 | [19] -0.016 | [20] -0.031

HAUS5 (UniProt O94927)
UniProt O94927, sequence (O94927 whole entry, looked up): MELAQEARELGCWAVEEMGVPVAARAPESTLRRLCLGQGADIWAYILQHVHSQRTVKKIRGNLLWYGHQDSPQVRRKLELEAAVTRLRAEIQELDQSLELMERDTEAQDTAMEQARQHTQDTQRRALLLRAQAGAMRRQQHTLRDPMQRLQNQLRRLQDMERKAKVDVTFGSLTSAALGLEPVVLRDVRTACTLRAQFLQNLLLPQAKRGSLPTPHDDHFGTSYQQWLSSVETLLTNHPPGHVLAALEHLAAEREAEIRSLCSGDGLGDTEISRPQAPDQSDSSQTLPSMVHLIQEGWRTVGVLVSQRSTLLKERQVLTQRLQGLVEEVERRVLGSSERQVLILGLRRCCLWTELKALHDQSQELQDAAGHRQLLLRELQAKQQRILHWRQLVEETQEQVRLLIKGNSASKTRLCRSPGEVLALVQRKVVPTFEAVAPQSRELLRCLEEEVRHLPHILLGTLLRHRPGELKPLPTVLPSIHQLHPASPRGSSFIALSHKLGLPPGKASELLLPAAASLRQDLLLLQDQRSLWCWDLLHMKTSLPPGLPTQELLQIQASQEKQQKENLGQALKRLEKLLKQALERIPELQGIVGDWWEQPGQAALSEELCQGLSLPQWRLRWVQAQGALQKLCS
inactive: [1] 0.062 | [2] -0.146 | [3] 0.007 | [4] 0.026 | [5] 0.015 | [6] -0.006 | [7] 0.092 | [8] -0.01 | [9] 0.006 | [10] -0.007 | [11] -0.036 | [12] -0.017 | [13] -0.071 | [14] 0.05 | [15] 0.044 | [16] -0.098 | [17] -0.002 | [18] 0.032 | [19] -0.042 | [20] -0.029

HSPB1 (UniProt P04792)
inactive: [1] 0.003 | [2] -0.023 | [3] -0.003 | [4] 0 | [5] -0.036 | [6] -0.001 | [7] 0.025 | [8] 0.012 | [9] 0.009 | [10] -0.012 | [11] -0.017 | [12] -0.013 | [13] 0.036 | [14] 0.008 | [15] 0.014 | [16] -0.018 | [17] -0.017 | [19] -0.031 | [20] -0.021
active: [18] -0.31

GSK3A (UniProt P49840)
UniProt P49840, sequence (P49840 whole entry, looked up): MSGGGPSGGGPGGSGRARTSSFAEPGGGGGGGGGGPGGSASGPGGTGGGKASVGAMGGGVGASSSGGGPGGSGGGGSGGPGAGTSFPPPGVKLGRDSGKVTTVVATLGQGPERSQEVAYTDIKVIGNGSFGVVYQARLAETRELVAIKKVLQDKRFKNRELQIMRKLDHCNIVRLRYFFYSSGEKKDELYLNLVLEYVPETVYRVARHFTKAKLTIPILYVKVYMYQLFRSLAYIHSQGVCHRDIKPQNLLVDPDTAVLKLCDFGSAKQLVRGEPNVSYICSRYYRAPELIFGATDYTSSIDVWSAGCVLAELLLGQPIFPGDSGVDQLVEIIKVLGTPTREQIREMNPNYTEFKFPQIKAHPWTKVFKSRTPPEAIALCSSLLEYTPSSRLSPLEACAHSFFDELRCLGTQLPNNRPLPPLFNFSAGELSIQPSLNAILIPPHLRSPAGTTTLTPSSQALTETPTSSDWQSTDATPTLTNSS
inactive: [2] -0.089 | [3] 0.05 | [4] 0.353 | [5] -0.042 | [6] 0.161 | [7] -0.118 | [8] -0.03 | [9] -0.015 | [10] 0.003 | [11] -0.026 | [12] 0.207 | [13] 0.069 | [14] -0.002 | [15] 0.016 | [17] -0.017 | [18] 0.002 | [19] 0.008 | [20] -0.02
active: [1] 0.53 | [16] 0.641

IGF2BP3 (UniProt O00425)
UniProt O00425, sequence (O00425 whole entry, looked up): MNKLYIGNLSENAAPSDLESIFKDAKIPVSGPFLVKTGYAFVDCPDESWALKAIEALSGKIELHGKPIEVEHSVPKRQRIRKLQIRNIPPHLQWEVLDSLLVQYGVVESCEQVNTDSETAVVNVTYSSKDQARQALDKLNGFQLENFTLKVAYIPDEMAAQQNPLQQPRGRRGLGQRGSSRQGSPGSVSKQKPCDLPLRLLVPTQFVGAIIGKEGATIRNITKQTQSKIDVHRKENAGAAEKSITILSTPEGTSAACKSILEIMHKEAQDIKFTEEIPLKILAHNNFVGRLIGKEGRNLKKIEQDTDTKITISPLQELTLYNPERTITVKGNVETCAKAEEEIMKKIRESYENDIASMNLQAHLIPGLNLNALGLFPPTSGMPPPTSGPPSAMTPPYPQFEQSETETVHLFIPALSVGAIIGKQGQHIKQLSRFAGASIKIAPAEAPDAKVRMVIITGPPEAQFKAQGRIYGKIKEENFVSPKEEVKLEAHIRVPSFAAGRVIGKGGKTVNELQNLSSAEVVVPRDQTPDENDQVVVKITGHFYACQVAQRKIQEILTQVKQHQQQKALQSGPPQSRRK
inactive: [1] 0.012 | [2] -0.147 | [3] -0.022 | [4] -0.028 | [5] -0.016 | [6] -0.022 | [7] 0.218 | [8] 0.006 | [9] -0.003 | [10] -0.017 | [11] 0.013 | [12] -0.038 | [13] -0.031 | [14] -0.032 | [15] 0.017 | [16] -0.04 | [17] 0.001 | [18] -0.006 | [19] -0.045 | [20] 0.053

IMMT (UniProt Q16891)
UniProt Q16891, sequence (Q16891 whole entry, looked up): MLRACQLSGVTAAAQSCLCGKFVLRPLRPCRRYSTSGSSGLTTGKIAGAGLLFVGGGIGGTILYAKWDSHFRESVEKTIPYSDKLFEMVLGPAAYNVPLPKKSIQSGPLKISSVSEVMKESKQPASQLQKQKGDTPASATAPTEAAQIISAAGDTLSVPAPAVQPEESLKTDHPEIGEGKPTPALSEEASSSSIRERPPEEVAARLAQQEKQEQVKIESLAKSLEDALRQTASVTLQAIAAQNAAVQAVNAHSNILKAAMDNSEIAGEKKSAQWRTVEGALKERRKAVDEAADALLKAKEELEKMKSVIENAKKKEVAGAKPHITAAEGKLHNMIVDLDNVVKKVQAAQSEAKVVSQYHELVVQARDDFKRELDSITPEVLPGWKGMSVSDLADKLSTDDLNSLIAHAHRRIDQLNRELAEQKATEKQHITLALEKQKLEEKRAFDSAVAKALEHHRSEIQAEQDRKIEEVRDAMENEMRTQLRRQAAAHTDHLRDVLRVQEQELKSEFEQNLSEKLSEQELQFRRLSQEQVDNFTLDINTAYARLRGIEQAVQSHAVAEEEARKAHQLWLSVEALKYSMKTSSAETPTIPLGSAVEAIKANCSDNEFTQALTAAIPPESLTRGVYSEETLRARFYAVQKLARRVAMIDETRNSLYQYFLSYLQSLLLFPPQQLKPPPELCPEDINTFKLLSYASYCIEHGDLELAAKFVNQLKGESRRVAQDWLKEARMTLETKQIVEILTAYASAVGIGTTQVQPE
inactive: [1] 0.031 | [2] -0.079 | [3] -0.03 | [4] 0.019 | [5] -0.041 | [6] 0.014 | [7] -0.045 | [8] 0.034 | [9] -0.145 | [10] -0.022 | [11] -0.058 | [12] 0.001 | [13] -0.049 | [14] -0.006 | [15] -0.039 | [16] -0.134 | [17] 0.02 | [18] 0.011 | [19] -0.053 | [20] 0.023

HSP90AA4P (UniProt Q58FG1)
UniProt Q58FG1, sequence (Q58FG1 whole entry, looked up): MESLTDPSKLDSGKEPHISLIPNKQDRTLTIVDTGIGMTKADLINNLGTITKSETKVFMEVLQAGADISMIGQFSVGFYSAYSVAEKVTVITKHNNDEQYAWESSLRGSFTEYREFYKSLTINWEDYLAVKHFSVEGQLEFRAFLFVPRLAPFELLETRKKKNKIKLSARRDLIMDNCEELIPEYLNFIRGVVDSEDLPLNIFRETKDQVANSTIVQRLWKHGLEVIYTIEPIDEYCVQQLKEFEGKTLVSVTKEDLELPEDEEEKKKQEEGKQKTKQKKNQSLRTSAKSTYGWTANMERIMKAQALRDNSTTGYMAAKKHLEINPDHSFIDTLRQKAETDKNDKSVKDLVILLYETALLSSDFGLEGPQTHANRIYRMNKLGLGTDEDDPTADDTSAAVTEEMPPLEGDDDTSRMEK
active: [14] -0.464
inactive: [1] -0.228 | [2] 0.052 | [3] -0.081 | [4] -0.213 | [5] -0.046 | [6] -0.022 | [7] 0.123 | [8] -0.012 | [9] 0.068 | [10] 0.042 | [11] -0.035 | [12] -0.129 | [13] -0.032 | [15] 0.011 | [16] 0.042 | [17] 0.08 | [18] -0.034 | [19] -0.235 | [20] 0.128

GLYR1 (UniProt Q49A26)
UniProt Q49A26, sequence (Q49A26 whole entry, looked up): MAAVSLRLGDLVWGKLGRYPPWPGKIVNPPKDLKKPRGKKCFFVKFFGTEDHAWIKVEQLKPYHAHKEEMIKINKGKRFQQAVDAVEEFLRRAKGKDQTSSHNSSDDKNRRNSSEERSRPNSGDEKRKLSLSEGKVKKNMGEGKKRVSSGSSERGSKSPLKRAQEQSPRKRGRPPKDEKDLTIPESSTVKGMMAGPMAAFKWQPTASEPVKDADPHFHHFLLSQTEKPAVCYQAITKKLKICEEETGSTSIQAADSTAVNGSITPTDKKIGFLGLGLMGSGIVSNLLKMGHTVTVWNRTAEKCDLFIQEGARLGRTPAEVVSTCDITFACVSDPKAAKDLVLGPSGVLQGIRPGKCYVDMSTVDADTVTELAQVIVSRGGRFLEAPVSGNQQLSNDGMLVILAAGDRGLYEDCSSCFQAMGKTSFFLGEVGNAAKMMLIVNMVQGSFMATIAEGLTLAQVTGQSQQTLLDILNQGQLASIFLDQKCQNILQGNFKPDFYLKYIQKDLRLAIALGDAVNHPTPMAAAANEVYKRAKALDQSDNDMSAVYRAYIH
inactive: [1] 0.013 | [2] -0.007 | [3] -0.046 | [4] -0.084 | [5] -0.078 | [6] -0.001 | [7] 0.074 | [8] -0.011 | [9] -0.046 | [10] -0.093 | [11] 0.053 | [12] 0.045 | [13] -0.058 | [14] 0.019 | [15] -0.079 | [16] 0.045 | [17] -0.044 | [18] 0.11 | [19] -0.042 | [20] -0.04

INPP4A (UniProt Q96PE3)
inactive: [1] -0.032 | [2] -0.051 | [3] 0.033 | [4] 0.046 | [5] 0.009 | [6] 0.01 | [7] -0.019 | [8] -0.026 | [9] 0.01 | [10] -0.033 | [11] -0.028 | [12] -0.116 | [13] -0.024 | [14] -0.086 | [15] 0.025 | [16] 0.003 | [17] 0.065 | [18] 0.014 | [19] 0.132 | [20] 0.128

ILRUN (UniProt Q9H6K1)
inactive: [1] 0.031 | [2] -0.059 | [3] 0.047 | [4] -0.01 | [5] -0.004 | [6] 0.052 | [7] -0.03 | [8] 0.123 | [9] 0.056 | [10] 0.115 | [11] -0.045 | [12] -0.033 | [13] 0.009 | [14] -0.025 | [15] 0.016 | [16] 0.012 | [17] 0.013 | [18] -0.028 | [19] -0.023 | [20] -0.017

HNRNPUL2 (UniProt Q1KMD3)
inactive: [1] -0.001 | [2] 0.007 | [3] 0.004 | [4] 0.002 | [5] -0.009 | [6] -0.023 | [7] 0.105 | [8] 0.009 | [9] 0.019 | [10] -0.023 | [11] -0.037 | [12] -0.028 | [13] -0.033 | [14] -0.002 | [15] 0.012 | [16] -0.005 | [17] 0.009 | [18] -0.008 | [19] -0.009 | [20] 0.043

KARS1 (UniProt Q15046)
UniProt Q15046, sequence (Q15046 whole entry, looked up): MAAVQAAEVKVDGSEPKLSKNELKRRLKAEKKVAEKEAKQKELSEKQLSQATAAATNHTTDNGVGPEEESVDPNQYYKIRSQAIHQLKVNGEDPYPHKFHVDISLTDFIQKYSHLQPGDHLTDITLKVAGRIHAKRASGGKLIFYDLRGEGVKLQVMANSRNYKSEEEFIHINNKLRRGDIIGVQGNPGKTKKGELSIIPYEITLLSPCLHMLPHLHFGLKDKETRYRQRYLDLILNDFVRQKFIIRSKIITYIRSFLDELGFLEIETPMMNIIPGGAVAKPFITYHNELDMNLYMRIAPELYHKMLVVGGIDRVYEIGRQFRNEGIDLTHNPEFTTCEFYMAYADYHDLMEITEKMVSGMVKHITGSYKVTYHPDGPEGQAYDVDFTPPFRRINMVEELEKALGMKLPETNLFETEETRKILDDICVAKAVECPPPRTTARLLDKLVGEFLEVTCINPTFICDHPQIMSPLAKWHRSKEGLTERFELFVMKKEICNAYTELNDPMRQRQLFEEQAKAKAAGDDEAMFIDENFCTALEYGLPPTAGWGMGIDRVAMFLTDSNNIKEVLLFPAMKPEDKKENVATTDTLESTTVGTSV
inactive: [1] 0.027 | [2] -0.01 | [3] -0.037 | [4] 0 | [5] -0.035 | [6] -0.028 | [8] 0.012 | [9] -0.011 | [10] -0.022 | [11] -0.002 | [12] 0 | [13] 0.003 | [14] 0.036 | [15] 0.004 | [16] -0.082 | [17] 0.025 | [18] 0.007 | [19] -0.025 | [20] -0.026
active: [7] 0.379

KEAP1 (UniProt Q14145)
inactive: [1] -0.024 | [2] -0.019 | [3] -0.008 | [4] 0.014 | [5] 0.017 | [6] 0.043 | [7] -0.094 | [8] 0.012 | [9] 0.013 | [10] 0.018 | [11] -0.005 | [12] -0.023 | [13] -0.007 | [14] 0 | [15] 0.026 | [16] 0.019 | [17] -0.017 | [18] 0.01 | [19] 0 | [20] 0.008
